In PubChem BioAssay (NCATS):
Records with an inconclusive call do not appear. The source made the active and inactive calls. Unless noted, calls follow the shape of the dose curve; as a rule, active = well fitted curve in the direction sought with a large enough effect; inconclusive = small, poorly fitted or top-dose-only effect, or another doubt; inactive = no such curve, though single readings can be large; an effect the other way counts as inactive or inconclusive.

Legend:
[1] = molecular target: Lysosomal acid glucosylceramidase (Homo sapiens) (UniProt P04062); assay: Glucocerebrosidase-p2 (AID 348; in the data active = potency below about 10 µM; also: potency is read from the fitted curve at half-maximal effect); settings: purified GBA, blue fluorogenic substrate, 40 min
Procedure, shortened: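 Normal human glucocerebrosidase (0.2 nM) with blue fluorogenic substrate (80 uM final) in citrate/phosphate pH 5.9 with 10mM sodium taurocholate, 0.01% tween-20; 40 min RT, NaOH/glycine stop; fluorescence Ex 365/Em 440; AC50 from a titration from 0.6 nM upwards.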

[2] = AP1 Signaling Pathway (AID 357; active = well fitted curve in either direction with a large enough effect, not every such curve was filed as active;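 also: ME-180 reporter cells stimulated with EGF at its EC50 level; % is scaled to controls: 0 for no effect and ±100 for the full control effect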); settings: ME-180 AP-1-bla reporter, EGF-induced, beta-lactamase ratio, 5 h; at 7.69 µM (top of the series) unless noted
Procedure, shortened: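 Modulation of EGF-driven AP-1 transcription was assessed with a beta-lactamase reporter in ME-180 cells. Compound and EC50 EGF were co-incubated 5 hours at 37 °C before 2.5-hour CCF4 loading at room temperature and dual-emission reading.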

[3] = molecular target: Cytochrome P450 1A2 (Homo sapiens) (UniProt P05177); assay: p450-cyp1a2 (AID 410; calls by dose curve; also: potency is read from the fitted curve at half-maximal effect); settings: recombinant CYP1A2, luciferin-ME demethylation, luminescence; series mostly up to 57 µM
Procedure, shortened: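 20nM CYP1A2, 100uM Luciferin-ME (=Km), 100mM KPO4; cpd 10 min RT; +NADPH regen, 60 min RT; stop/detect 20 min; luminescence. Normalized to furafylline 57 uM = full inhibition.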

[4] = NFAT Signaling Pathway (AID 444; active = well fitted curve in either direction with a large enough effect, not every such curve was filed as active;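 also: carbachol stimulus at about its EC50 of 1 µM final; % is scaled to controls: 0 for no effect and ±100 for the full control effect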); settings: Jurkat NFAT-bla M1, carbachol, beta-lactamase ratio, 5 h; at 7.69 µM (top of the series) unless noted
Procedure, shortened: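 Jurkat cells with NFAT-driven β-lactamase reporter and co-expressed M1 receptor, stimulated with carbachol (final 1 uM, ~EC50), compound titration, 5 h at 37 °C. CCF4 loaded 1 h at RT; 460/530 nm ratio gave %activity and AC50.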

[5] = Stat Signaling Pathway (AID 446; active = well fitted curve in either direction with a large enough effect, not every such curve was filed as active;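 also: ME-180 cervical cancer cells given 40 pM IL-6 alongside compound; SIE-controlled beta-lactamase reporter measured as 460/530 nm FRET emission ratio; % is scaled to controls: 0 for no effect and ±100 for the full control effect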); settings: ME-180 (cervical carcinoma) SIE beta-lactamase reporter, IL-6 stimulated, 5 h; at 7.69 µM (top of the series) unless noted
Procedure, shortened: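 Overnight-plated ME-180 cells bearing a STAT Inducible Element beta-lactamase reporter; 5 h co-exposure to compound and 40 pM IL-6; values normalized to 300 pM IL-6 and 125 nM JAK inhibitor controls.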

[6] = molecular target: Glucocorticoid receptor (Homo sapiens) (UniProt P04150); assay: GR-GFP Redistribution (AID 450;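 active = compounds whose dose series gives a full or clear partial fitted curve of increased nuclear translocation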; also: potency is read from the fitted curve at half-maximal effect); settings: U2OS GR-GFP nuclear translocation, laser cytometry, 2 h
[7] = molecular target: Glucocorticoid receptor (Homo sapiens) (UniProt P04150); assay: GR-EFC Redistribution (AID 451; calls by dose curve; also: potency is read from the fitted curve at half-maximal effect); settings: CHO-K1 GR-EFC translocation, beta-gal luminescence, 2 h
Procedure, shortened: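 CHO-K1 cells expressing nuclear EA and GR-ED fragments of b-gal; compounds titrated up to 46 uM final, 2 h at 37 C. GR nuclear translocation read as complemented b-gal luminescence after 1 h RT detection.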

[8] = molecular target: Mitogen-activated protein kinase 10 (Mus musculus) (UniProt Q61831); assay: JNK3 AlphaScreen Assay (AID 530; active = well fitted curve in either direction with a large enough effect, not every such curve was filed as active;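 also: kinase came from lysate of stimulated human HepG2 cells; signal reports phosphorylation of biotinylated GST-cJun 1-79 at Ser73 with 10 µM ATP; % is scaled to controls: 0 for no effect and ±100 for the full control effect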); settings: JNK3 lysate, c-Jun phosphorylation; series mostly up to 57.1 µM
Procedure, shortened: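 HepG2 lysate (IL-1b/TNFa pre-activated) + biotin-GST-cJun 1-79 + anti-pSer73 cJun; cpd titration, 15 min RT; ATP 10 uM start; Tris pH 7.6, MgCl2, DTT, vanadate; beads in EDTA buffer; AlphaScreen.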

[9] = molecular target: 3',5'-cyclic-AMP phosphodiesterase 4B (Homo sapiens) (UniProt Q07343); assay: qHTS Assay for Inhibitors of PDE-IV (AID 607; active = well fitted activation curve with a large enough effect in the main read-out, with a control signal flat, not every such curve was filed as active; also: % of control where 0% means no effect); settings: HEK293 ACTOne CNG channel cells, membrane potential fluorescence; series mostly up to 22.9 µM
Procedure, shortened: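 Live HEK293 cells with a modified cyclic nucleotide-gated (CNG) channel report intracellular cAMP via membrane-potential dye fluorescence (ex 535/em 590 nm). Endogenous PDE-IV was targeted. Compounds were tested at up to 22.9 uM final; RO 20-1724 100 uM served as control.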

[10] = qHTS Assay for Lipid Storage Modulators (AID 1519; calls by dose curve); settings: Drosophila S3 cells, BODIPY lipid droplet/cell ratio, laser cytometry, cells loaded with oleic acid; for activity change, negative = inhibition: at 57.5 µM (top of the series)
Procedure, shortened: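 Cells seeded at 5,000 per well were treated with compounds over a concentration series and loaded with oleic acid (400 uM, as added). Lipid droplet fluorescence (488 nm excitation, 500-530 nm channel) was read by laser-scanning cytometry and normalized to 20 uM Triacsin C.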

[11] = molecular target: Dual specificity protein kinase CLK4 (Homo sapiens) (UniProt Q9HAZ1); assay: qHTS Assay for Inhibitors of CDC-like Kinase 4 (Kinase-Glo Assay) (AID 1770); settings: recombinant Clk4, Kinase-Glo ATP depletion luminescence; series mostly up to 66.7 µM; also: nearly all actives have a fitted effect of over 65% in size; also: potency is read from the fitted curve at half-maximal effect
Procedure, shortened: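 Luminescent ATP-depletion read-out (Kinase-Glo) after 4.5 h room-temperature reaction of Clk4 (25 nM final) with RS peptide (100 uM) and ATP (1 uM), pH 7.5 Tris buffer with MgCl2 and DTT.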

[12] = molecular target: Dual specificity protein kinase CLK4 (Homo sapiens) (UniProt Q9HAZ1); assay: qHTS Assay for Inhibitors of CDC-like Kinase 4 (ADP-Glo Assay) (AID 1771); settings: recombinant CLK4, ADP-Glo luminescence; series mostly up to 80 µM; also: nearly all actives have a fitted effect of over 70% in size; also: potency is read from the fitted curve at half-maximal effect
Procedure, shortened: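 25 nM Clk4, 100 uM RS peptide, 1 uM ATP (final); 2 mM MgCl2, 0.5 mM EGTA, 2.5 mM DTT, 0.01% Triton X-100; 1 hr RT. ADP-Glo readout: ATP depletion 45 min, conversion/luciferase 30 min, luminescence.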

[13] = molecular target: Dual specificity protein kinase CLK4 (Homo sapiens) (UniProt Q9HAZ1); assay: qHTS Assay for Inhibitors of CDC-like Kinase 4 (ADP-FP Assay) (AID 1795); settings: Transcreener ADP fluorescence polarization; series mostly up to 50 µM; also: nearly all actives have a fitted effect of over 60% in size; also: potency is read from the fitted curve at half-maximal effect
Procedure, shortened: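 Kinase activity was measured as ADP production using Transcreener orange tracer (4 nM) and ADP antibody (1 ug/mL) fluorescence polarization, with ADP calculated from a calibration curve. The 1 h reaction contained 6.25 nM Clk4, 1 uM ATP and 100 uM RS peptide at pH 7.5 with Mg2+.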

[14] = molecular target: Ubiquitin carboxyl-terminal hydrolase 1 (Homo sapiens) (UniProt O94782); assay: Inhibitors of USP1/UAF1: Pilot qHTS (AID 504865); settings: purified USP1/UAF1, Ub-rhodamine cleavage fluorescence; series mostly up to 54.9 µM;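 also: rhodamine fluorescence freed from ubiquitin-rhodamine substrate followed over time; top concentration of the series differs between compounds; % is scaled to controls: 0 for no effect and ±100 for the full control effect; nearly all actives have a fitted effect of over 35% in size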
Procedure, shortened: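 Deubiquitinase activity followed as kinetic rhodamine fluorescence release from 150 nM Ub-Rho. 1 nM USP1/UAF1 with compound, after 15 min room-temperature preincubation, in HEPES pH 7.8 buffer containing TCEP, EDTA, BSA and Tween-20.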

[15] = Primary qHTS for small molecule stabilizers of the endoplasmic reticulum resident proteome: Secreted ER Calcium Modulated Protein (SERCaMP) assay (AID 1508630); settings: SH-SY5Y GLuc-SERCaMP (Gaussia luciferase released on ER calcium loss) secretion, thapsigargin, luminescence; series mostly up to 38.4 µM; also: % is scaled to controls: 0 for no effect and ±100 for the full control effect
Procedure, shortened: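 The SH-SY5Y reporter protocol was run at 3 concentrations up to 38.3 uM (primary) or 11 concentrations (follow-up): 16 h compound, 100 nM thapsigargin for 4 h, then extracellular luciferase luminescence.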

[16] = molecular target: Cytochrome P450 3A4 (Homo sapiens) (UniProt P08684); assay: qHTS Assay for Activators of Cytochrome P450 3A4 (AID 885); settings: recombinant CYP3A4, Luciferin-PPXE luminescence, 60 min; series mostly up to 57.1 µM; also: nearly all actives have a fitted effect of over 65% in size
Procedure, shortened: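 Using 20nM recombinant human CYP3A4 in potassium phosphate (200mM), substrate Luciferin-PPXE at 25uM, luminescent luciferin detection followed a 60-min RT NADPH reaction; data scaled to 57 uM ketoconazole.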

[17] = measured here: cell count channel max response
[18] = measured here: lipid channel max response

Chain of Cytochrome P450 3A4 (Homo sapiens) (P08684 whole entry, looked up): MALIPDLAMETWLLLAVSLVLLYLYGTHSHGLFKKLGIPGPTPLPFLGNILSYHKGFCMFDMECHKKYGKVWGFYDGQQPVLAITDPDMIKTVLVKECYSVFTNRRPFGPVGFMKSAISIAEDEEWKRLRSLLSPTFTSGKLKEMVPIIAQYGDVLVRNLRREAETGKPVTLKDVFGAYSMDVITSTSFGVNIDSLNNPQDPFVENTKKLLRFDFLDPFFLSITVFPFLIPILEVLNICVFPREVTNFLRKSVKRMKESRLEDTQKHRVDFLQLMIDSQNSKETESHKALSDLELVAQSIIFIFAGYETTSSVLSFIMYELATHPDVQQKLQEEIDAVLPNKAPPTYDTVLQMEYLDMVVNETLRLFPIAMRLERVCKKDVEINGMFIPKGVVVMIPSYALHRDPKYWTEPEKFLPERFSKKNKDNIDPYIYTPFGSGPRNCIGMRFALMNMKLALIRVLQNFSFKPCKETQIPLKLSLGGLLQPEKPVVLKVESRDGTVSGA
Chain of Dual specificity protein kinase CLK4 (Homo sapiens) (Q9HAZ1 whole entry, looked up): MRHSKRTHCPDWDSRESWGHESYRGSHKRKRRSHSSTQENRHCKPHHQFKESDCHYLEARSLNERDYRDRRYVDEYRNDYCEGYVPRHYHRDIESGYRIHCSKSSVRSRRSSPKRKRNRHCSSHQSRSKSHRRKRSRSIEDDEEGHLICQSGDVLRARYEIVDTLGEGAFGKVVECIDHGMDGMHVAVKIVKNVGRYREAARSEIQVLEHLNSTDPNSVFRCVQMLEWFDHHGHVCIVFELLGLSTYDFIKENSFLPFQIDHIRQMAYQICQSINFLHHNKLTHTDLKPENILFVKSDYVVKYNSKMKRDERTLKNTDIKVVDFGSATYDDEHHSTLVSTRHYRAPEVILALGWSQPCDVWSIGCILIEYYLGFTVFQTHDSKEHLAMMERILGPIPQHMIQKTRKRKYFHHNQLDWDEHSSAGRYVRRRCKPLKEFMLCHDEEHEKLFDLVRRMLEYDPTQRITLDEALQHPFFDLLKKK
Chain of Ubiquitin carboxyl-terminal hydrolase 1 (Homo sapiens) (O94782 whole entry, looked up): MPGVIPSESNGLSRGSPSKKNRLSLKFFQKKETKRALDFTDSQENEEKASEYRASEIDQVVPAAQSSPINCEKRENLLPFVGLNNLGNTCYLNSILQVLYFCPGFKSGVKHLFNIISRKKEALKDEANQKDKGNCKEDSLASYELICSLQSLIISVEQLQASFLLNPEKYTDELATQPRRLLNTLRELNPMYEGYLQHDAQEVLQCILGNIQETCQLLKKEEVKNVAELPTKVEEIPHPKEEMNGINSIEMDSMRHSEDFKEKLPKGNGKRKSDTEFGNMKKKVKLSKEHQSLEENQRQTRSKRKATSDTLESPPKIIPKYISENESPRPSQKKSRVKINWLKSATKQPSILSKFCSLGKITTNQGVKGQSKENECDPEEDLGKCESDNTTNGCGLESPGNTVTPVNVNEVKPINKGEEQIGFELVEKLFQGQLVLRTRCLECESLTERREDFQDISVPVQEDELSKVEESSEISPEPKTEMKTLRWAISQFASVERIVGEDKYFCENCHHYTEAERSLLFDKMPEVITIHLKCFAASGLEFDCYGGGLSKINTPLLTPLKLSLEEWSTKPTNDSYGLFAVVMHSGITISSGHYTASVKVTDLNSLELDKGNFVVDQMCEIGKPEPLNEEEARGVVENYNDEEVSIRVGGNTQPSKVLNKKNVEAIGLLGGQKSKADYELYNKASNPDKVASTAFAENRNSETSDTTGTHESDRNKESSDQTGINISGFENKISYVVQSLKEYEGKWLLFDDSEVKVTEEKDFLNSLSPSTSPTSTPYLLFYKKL
Chain of Lysosomal acid glucosylceramidase (Homo sapiens) (P04062 whole entry, looked up): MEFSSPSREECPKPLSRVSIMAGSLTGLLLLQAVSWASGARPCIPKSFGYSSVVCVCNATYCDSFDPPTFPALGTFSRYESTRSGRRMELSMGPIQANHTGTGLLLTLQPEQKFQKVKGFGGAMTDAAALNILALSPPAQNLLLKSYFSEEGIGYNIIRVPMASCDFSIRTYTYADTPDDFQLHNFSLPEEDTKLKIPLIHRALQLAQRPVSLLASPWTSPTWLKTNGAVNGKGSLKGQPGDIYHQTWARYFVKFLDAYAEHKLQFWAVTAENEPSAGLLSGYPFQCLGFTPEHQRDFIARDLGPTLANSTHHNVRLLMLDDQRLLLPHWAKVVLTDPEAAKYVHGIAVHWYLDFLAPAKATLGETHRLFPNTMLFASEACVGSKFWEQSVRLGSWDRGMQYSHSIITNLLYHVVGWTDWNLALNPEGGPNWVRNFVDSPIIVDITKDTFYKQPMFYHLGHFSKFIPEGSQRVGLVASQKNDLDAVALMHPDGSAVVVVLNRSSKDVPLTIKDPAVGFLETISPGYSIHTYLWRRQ
Chain of 3',5'-cyclic-AMP phosphodiesterase 4B (Homo sapiens) (Q07343 whole entry, looked up): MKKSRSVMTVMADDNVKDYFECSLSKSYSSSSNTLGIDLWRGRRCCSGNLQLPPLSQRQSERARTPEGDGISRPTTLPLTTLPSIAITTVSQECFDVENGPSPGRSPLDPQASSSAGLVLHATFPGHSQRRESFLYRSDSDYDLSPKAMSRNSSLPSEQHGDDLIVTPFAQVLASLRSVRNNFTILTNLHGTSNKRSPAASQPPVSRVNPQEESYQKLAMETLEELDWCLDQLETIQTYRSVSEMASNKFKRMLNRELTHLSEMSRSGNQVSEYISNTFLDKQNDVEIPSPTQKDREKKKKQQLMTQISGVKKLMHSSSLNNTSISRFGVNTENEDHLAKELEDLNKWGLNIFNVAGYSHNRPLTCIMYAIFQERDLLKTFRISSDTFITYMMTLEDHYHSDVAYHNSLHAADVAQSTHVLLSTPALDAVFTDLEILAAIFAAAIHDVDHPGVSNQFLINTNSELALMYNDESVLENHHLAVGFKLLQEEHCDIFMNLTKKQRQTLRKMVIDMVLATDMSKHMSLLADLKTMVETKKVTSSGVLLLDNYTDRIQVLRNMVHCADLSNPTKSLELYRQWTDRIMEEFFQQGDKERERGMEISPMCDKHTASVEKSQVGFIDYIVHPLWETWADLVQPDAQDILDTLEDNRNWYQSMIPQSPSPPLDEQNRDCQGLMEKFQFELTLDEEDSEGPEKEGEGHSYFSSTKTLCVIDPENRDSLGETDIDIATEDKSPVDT
Chain of Glucocorticoid receptor (Homo sapiens) (P04150 whole entry, looked up, the tested form may be a part): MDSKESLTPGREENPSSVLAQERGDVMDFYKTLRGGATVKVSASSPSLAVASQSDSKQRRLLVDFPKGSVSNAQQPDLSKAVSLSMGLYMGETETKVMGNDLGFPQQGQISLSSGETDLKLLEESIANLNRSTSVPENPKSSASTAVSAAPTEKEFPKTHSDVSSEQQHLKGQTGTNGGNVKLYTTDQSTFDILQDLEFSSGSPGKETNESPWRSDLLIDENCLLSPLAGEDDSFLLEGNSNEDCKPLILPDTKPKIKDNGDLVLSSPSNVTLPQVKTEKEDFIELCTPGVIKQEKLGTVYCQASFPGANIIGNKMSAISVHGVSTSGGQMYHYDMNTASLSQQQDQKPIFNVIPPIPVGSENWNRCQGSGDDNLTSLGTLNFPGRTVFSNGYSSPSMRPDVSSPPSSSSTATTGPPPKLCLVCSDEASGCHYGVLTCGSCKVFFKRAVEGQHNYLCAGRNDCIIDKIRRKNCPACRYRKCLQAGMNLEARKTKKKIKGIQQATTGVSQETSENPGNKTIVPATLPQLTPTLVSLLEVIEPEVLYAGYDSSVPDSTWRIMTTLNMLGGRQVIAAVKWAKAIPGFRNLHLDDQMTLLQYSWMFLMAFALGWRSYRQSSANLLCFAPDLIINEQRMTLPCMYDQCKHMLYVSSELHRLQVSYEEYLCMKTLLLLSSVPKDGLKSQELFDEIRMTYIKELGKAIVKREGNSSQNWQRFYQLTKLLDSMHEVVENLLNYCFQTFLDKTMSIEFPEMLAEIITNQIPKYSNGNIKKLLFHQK
Chain of Cytochrome P450 1A2 (Homo sapiens) (P05177 whole entry, looked up): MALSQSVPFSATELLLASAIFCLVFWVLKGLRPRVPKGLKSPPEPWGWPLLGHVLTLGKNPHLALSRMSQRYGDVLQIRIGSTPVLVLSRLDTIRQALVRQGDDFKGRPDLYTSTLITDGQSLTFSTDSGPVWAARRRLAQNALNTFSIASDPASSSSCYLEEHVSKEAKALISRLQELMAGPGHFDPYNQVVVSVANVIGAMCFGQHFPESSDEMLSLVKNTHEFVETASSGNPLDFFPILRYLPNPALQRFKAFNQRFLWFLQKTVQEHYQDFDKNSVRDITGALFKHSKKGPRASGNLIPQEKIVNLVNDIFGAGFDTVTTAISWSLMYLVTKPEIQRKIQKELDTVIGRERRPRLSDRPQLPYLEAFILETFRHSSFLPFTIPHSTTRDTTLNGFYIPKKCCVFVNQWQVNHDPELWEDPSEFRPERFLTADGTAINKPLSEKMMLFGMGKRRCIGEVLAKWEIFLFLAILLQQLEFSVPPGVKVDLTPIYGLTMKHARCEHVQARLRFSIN

COCCn1c(=O)c(C)nc2cnc(N3CCN(C)CC3)nc21
2.85%: max response [10, 18]
inactive: Potency [1] > 11.4 µM | activity change, negative = inhibition [2] -5.64% | activity change, negative = inhibition [4] 4.52% | activity, negative = inhibition [5] -3.76% | Potency [6] > 9.22 µM | Potency [7] > 46 µM | outcome [8] | Potency [9] | activity change, negative = inhibition [10] 2.08% | Potency [11] | Potency [12] | Potency [13] | Potency [14] | Potency [15]
active: Potency [3] 15.8 µM
3.08%: max response [10, 17]

COc1ccc(Oc2ncc3nc(C)c(=O)n(C[C@H]4CCCO4)c3n2)cc1
inactive: Potency [1] > 11.4 µM | activity change, negative = inhibition [2] -5.04% | activity change, negative = inhibition [4] 1.62% | activity, negative = inhibition [5] -14.8% | Potency [6] > 9.22 µM | Potency [7] > 46 µM | outcome [8] | Potency [9] | Potency [16] | activity change, negative = inhibition [10] -2.24% | Potency [11] | Potency [12] | Potency [13] | Potency [14] | Potency [15]
active: Potency [3] 12.6 µM
-3.75%: max response [10, 17]
-4.08%: max response [10, 18]

N#Cc1cccc(-c2nc3cnc(Oc4cccc(Cl)c4)nc3n(C3CC3)c2=O)c1
active: Potency [3] 2.51 µM
11%: max response [10, 17]
8.29%: max response [10, 18]
inactive: Potency [1] > 11.4 µM | activity change, negative = inhibition [2] -1.53% | activity change, negative = inhibition [4] 12.5% | activity, negative = inhibition [5] -10.1% | Potency [6] > 9.22 µM | Potency [7] > 46 µM | outcome [8] | Potency [9] | activity change, negative = inhibition [10] -3.65% | Potency [11] | Potency [12] | Potency [13] | Potency [14] | Potency [15]

CCNc1ncc2nc(-c3ccc(Cl)cc3)c(=O)n(C[C@H]3CCCO3)c2n1
-29.6%: max response [10, 18]
active: Potency [3] 0.794 µM
-16%: max response [10, 17]
inactive: Potency [1] > 11.4 µM | activity change, negative = inhibition [2] 25.5% | activity change, negative = inhibition [4] 4.01% | Potency [6] > 9.22 µM | Potency [7] > 46 µM | outcome [8] | Potency [9] | activity change, negative = inhibition [10] -12.7% | Potency [11] | Potency [12] | Potency [13] | Potency [14] | Potency [15]

COCCn1c(=O)c(-c2cc(F)cc(F)c2)nc2cnc(N3CCOCC3)nc21
22.1%: max response [10, 17]
26.7%: max response [10, 18]
inactive: Potency [1] > 11.4 µM | activity change, negative = inhibition [2] 11.2% | activity change, negative = inhibition [4] 18.8% | Potency [6] > 9.22 µM | Potency [7] > 46 µM | outcome [8] | Potency [9] | activity change, negative = inhibition [10] 6.45% | Potency [11] | Potency [12] | Potency [13] | Potency [15]
active: Potency [3] 12.6 µM

CN1CCN(c2ncncc2-c2ccc(C(=O)N(C)C)cc2)CC1
active: Potency [3] 15.8 µM
12.3%: max response [10, 17]
inactive: Potency [1] > 11.4 µM | activity change, negative = inhibition [2] 14.8% | activity change, negative = inhibition [4] 4.17% | Potency [6] > 46 µM | Potency [7] > 46 µM | outcome [8] | Potency [9] | Potency [16] | activity change, negative = inhibition [10] 1.02% | Potency [11] | Potency [12] | Potency [13] | Potency [14] | Potency [15]
11.3%: max response [10, 18]

Cc1ccccc1-c1ccc2ncnc(NC3CC3)c2c1
-0.878%: max response [10, 18]
active: Potency [3] 0.126 µM | Potency [11] 11.2 µM | Potency [12] 7.08 µM | Potency [13] 12.6 µM
inactive: Potency [1] > 11.4 µM | activity change, negative = inhibition [2] 5.4% | activity change, negative = inhibition [4] 3.53% | Potency [6] > 46 µM | Potency [7] > 46 µM | outcome [8] | Potency [16] | activity change, negative = inhibition [10] -3.61% | Potency [14] | Potency [15]
4.35%: max response [10, 17]

Cc1ccccc1-c1cncnc1NCc1ccccc1
inactive: Potency [1] > 11.4 µM | activity change, negative = inhibition [2] -6.25% | Potency [6] > 46 µM | Potency [7] > 46 µM | outcome [8] | Potency [16] | activity change, negative = inhibition [10] 5.04% | Potency [11] | Potency [12] | Potency [13] | Potency [14] | Potency [15]
7.66%: max response [10, 17]
10.6%: max response [10, 18]
active: Potency [3] 12.6 µM

O=c1c(-c2cccs2)nc2cnc(N3CCOCC3)nc2n1Cc1ccc(F)cc1
18.9%: max response [10, 17]
13.5%: max response [10, 18]
inactive: Potency [1] > 11.4 µM | activity change, negative = inhibition [2] 27.4% | activity change, negative = inhibition [4] 27.2% | Potency [6] > 9.22 µM | Potency [7] > 46 µM | outcome [8] | Potency [9] | Potency [16] | activity change, negative = inhibition [10] -2.08% | Potency [11] | Potency [12] | Potency [13] | Potency [14] | Potency [15]
active: Potency [3] 20 µM
